From ChEMBL document CHEMBL2218924, “A broad activity screen in support of a chemogenomic map for kinase signalling research and drug discovery” (Biochem J, 2013) come the findings set out here.

The target in test [1] is ALK tyrosine kinase receptor (Homo sapiens) (UniProt Q9UM73). To be noted: at 10 µM.
The target in test [2] is T1, Activin receptor type-1B (Homo sapiens) (UniProt P36896).
T1 sequence (whole entry): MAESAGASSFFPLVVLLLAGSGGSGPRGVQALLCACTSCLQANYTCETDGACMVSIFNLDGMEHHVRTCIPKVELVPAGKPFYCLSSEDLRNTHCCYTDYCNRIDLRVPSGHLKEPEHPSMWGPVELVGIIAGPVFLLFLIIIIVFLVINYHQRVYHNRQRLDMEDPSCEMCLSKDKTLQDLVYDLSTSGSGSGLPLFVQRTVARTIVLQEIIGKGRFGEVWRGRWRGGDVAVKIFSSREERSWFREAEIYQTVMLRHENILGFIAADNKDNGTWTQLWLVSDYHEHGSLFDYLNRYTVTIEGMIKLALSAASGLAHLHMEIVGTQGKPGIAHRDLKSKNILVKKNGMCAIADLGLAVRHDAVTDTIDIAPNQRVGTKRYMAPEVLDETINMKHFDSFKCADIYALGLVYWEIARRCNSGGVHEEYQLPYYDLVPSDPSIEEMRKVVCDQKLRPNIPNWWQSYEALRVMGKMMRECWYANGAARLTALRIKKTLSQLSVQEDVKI
As to conditions: at 1 µM.

The target of test [3] is T1, Activin receptor type-1B (Homo sapiens). To be noted: at 10 µM.
In test [4] the target is T2, AMP-activated protein kinase (AMPK) alpha-1/beta-1/gamma-1 (Homo sapiens) (UniProt P54619+Q9Y478+Q13131). To be noted: at 1 µM.
T2 sequence (P54619 whole entry): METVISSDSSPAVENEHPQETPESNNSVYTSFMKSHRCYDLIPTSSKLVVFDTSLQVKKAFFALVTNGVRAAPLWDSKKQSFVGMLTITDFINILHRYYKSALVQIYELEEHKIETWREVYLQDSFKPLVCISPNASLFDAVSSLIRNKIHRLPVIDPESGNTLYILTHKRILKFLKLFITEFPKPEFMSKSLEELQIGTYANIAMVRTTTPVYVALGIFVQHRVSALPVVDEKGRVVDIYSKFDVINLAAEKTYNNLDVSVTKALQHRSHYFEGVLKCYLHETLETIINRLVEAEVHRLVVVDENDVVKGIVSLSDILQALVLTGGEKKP
T2 sequence (Q13131 whole entry partner): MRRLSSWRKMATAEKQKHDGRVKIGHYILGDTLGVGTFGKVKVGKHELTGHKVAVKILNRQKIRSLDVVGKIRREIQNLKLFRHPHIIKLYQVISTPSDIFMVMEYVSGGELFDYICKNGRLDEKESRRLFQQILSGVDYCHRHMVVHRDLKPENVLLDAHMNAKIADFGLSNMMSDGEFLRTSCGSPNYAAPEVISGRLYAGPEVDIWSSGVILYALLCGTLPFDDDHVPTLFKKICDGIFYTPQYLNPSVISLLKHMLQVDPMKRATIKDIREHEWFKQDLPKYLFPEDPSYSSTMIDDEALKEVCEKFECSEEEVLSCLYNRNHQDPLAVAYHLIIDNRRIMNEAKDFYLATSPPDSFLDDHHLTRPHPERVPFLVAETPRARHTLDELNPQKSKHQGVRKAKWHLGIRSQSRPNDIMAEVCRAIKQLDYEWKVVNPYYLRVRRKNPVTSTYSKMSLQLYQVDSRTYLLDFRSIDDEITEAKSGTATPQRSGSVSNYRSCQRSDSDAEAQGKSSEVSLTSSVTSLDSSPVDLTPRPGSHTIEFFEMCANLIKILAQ
T2 sequence (Q9Y478 2-270 partner limits assumed): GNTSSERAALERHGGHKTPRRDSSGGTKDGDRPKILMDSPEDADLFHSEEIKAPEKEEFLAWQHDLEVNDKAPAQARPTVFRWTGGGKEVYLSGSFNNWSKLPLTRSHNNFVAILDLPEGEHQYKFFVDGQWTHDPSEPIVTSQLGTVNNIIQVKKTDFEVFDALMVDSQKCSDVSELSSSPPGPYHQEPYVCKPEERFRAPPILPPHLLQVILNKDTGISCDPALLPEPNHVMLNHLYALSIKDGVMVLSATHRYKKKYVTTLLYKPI
Test [5] concerns the target T2, AMP-activated protein kinase (AMPK) alpha-1/beta-1/gamma-1 (Homo sapiens). As to conditions: at 10 µM.
The target in test [6] is T3, AMP-activated protein kinase, AMPK (Homo sapiens) (UniProt P54646+O43741+P54619+Q9UGJ0+Q9Y478+Q13131+Q9UGI9). To be noted: at 1 µM.
Test [7] has as its target T3, AMP-activated protein kinase, AMPK (Homo sapiens). To be noted: at 10 µM.
The target of test [8] is T4, NUAK family SNF1-like kinase 1 (Homo sapiens) (UniProt O60285).
T4 sequence (whole entry): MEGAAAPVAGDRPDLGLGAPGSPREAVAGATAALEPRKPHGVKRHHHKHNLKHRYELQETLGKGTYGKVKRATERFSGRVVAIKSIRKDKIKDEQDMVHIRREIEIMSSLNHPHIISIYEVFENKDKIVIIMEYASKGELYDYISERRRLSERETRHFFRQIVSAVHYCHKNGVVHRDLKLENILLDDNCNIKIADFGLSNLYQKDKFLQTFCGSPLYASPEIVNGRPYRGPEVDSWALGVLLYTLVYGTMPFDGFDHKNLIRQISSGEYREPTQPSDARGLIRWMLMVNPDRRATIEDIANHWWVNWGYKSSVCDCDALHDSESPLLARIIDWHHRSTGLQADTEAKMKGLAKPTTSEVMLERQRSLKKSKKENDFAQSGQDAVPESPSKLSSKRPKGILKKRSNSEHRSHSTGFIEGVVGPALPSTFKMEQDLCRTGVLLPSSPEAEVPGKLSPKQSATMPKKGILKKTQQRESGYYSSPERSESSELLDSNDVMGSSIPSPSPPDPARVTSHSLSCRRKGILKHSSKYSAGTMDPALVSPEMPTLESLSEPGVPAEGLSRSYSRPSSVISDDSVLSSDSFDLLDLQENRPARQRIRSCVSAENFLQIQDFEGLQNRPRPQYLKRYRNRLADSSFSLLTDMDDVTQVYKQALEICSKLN
As to conditions: at 1 µM.

Test [9] addresses T4, NUAK family SNF1-like kinase 1 (Homo sapiens). As to conditions: at 10 µM.
For test [10], the target named is T5, Mitogen-activated protein kinase kinase kinase 5 (Homo sapiens) (UniProt Q99683).
T5 sequence (whole entry): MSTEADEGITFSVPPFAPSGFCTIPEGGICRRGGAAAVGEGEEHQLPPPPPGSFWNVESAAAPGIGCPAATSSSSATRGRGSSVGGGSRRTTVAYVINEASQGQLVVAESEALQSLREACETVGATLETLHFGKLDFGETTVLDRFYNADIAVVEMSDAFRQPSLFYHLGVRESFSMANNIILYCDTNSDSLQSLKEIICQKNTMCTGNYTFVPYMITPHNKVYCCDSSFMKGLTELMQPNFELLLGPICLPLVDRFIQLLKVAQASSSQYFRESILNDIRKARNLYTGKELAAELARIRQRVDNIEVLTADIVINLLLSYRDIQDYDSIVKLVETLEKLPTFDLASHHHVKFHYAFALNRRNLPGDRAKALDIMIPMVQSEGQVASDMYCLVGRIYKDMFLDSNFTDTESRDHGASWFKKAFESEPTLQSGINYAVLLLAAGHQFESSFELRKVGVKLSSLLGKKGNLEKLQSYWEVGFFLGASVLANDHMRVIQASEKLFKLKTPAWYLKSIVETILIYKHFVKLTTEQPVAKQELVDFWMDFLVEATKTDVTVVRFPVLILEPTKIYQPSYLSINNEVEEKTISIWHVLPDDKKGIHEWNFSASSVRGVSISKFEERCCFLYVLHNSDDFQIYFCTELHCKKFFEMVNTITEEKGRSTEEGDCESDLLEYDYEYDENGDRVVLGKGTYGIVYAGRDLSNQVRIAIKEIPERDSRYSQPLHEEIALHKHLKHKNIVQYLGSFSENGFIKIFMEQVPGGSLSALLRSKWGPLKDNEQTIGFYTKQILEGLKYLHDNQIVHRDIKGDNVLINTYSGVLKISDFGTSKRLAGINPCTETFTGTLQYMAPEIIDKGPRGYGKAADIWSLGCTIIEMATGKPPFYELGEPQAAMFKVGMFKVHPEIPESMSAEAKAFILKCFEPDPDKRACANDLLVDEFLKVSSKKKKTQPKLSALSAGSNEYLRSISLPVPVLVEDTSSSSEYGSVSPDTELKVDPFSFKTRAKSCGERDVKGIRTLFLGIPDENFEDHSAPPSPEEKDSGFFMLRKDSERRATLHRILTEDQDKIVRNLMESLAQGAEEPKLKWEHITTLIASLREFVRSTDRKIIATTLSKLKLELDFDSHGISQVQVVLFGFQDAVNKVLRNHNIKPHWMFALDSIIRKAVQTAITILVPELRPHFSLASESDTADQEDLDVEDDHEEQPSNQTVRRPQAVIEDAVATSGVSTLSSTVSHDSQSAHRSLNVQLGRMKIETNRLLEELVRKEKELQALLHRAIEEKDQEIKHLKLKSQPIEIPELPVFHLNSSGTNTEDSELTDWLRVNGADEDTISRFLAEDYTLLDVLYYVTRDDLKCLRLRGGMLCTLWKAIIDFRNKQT
To be noted: at 1 µM.

Test [11] has as its target Platelet-derived growth factor receptor alpha (Homo sapiens) (UniProt P16234). As to conditions: at 1 µM.
For test [12] the target is unchanged. As to conditions: at 10 µM.
Test [13] deals with Platelet-derived growth factor receptor beta (Homo sapiens) (UniProt P09619). As to conditions: at 1 µM.
Chain of Platelet-derived growth factor receptor beta (Homo sapiens) (P09619 whole entry): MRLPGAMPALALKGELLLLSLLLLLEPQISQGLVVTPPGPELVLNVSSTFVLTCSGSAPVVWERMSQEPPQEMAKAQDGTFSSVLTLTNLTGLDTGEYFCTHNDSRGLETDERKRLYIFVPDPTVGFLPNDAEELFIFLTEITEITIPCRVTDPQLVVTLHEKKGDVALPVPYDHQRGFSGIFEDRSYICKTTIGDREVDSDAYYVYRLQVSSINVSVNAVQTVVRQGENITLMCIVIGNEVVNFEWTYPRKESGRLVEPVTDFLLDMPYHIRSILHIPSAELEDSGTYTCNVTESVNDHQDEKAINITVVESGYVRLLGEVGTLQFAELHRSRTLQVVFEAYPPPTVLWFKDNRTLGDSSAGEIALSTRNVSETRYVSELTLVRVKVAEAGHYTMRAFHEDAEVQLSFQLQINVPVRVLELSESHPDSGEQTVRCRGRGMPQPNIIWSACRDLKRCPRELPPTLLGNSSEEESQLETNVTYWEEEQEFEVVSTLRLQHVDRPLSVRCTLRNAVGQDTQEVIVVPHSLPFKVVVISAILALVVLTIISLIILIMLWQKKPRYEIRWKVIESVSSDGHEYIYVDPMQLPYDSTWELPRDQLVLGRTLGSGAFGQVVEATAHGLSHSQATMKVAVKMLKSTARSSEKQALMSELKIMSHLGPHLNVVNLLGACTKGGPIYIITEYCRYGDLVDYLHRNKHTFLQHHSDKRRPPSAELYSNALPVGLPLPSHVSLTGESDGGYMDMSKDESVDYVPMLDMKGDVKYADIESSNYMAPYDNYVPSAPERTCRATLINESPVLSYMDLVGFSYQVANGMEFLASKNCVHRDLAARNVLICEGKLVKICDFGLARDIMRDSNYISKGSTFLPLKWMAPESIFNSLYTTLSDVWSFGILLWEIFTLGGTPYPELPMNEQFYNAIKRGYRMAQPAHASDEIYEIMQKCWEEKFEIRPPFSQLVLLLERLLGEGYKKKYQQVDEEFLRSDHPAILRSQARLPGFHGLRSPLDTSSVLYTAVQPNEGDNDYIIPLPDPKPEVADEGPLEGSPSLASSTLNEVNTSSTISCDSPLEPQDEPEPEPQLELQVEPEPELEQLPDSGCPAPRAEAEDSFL
The target is the same in test [14]. As to conditions: at 10 µM.
For test [15], the target named is T6, 3-phosphoinositide-dependent protein kinase 1 (Homo sapiens) (UniProt O15530).
T6 sequence (whole entry): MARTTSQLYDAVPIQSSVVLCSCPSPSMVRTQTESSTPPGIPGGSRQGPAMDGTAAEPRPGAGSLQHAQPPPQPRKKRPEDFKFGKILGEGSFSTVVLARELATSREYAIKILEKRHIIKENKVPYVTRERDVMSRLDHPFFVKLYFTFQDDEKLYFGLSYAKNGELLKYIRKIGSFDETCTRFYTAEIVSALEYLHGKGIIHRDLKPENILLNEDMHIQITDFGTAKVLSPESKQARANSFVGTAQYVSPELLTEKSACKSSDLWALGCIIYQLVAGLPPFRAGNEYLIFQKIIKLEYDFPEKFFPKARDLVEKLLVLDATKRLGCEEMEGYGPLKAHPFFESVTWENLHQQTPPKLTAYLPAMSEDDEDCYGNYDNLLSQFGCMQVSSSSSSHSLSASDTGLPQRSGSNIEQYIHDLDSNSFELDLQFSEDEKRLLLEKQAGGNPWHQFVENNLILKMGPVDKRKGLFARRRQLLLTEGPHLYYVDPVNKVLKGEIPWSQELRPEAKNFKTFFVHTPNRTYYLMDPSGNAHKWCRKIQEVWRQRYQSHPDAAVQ
As to conditions: at 1 µM.

For test [16], the target named is T6, 3-phosphoinositide-dependent protein kinase 1 (Homo sapiens). As to conditions: at 10 µM.
Test [17] has as its target cAMP-dependent protein kinase catalytic subunit alpha (Homo sapiens) (UniProt P17612). As to conditions: at 10 µM.
Test [18] addresses RAC-gamma serine/threonine-protein kinase (Homo sapiens) (UniProt Q9Y243). As to conditions: at 1 µM.
For test [19] the target is unchanged. To be noted: at 10 µM.
The target in test [20] is cAMP-dependent protein kinase catalytic subunit alpha (Homo sapiens) (UniProt P17612). As to conditions: at 1 µM.

Chain of ALK tyrosine kinase receptor (Homo sapiens) (Q9UM73 19-1620 limits assumed): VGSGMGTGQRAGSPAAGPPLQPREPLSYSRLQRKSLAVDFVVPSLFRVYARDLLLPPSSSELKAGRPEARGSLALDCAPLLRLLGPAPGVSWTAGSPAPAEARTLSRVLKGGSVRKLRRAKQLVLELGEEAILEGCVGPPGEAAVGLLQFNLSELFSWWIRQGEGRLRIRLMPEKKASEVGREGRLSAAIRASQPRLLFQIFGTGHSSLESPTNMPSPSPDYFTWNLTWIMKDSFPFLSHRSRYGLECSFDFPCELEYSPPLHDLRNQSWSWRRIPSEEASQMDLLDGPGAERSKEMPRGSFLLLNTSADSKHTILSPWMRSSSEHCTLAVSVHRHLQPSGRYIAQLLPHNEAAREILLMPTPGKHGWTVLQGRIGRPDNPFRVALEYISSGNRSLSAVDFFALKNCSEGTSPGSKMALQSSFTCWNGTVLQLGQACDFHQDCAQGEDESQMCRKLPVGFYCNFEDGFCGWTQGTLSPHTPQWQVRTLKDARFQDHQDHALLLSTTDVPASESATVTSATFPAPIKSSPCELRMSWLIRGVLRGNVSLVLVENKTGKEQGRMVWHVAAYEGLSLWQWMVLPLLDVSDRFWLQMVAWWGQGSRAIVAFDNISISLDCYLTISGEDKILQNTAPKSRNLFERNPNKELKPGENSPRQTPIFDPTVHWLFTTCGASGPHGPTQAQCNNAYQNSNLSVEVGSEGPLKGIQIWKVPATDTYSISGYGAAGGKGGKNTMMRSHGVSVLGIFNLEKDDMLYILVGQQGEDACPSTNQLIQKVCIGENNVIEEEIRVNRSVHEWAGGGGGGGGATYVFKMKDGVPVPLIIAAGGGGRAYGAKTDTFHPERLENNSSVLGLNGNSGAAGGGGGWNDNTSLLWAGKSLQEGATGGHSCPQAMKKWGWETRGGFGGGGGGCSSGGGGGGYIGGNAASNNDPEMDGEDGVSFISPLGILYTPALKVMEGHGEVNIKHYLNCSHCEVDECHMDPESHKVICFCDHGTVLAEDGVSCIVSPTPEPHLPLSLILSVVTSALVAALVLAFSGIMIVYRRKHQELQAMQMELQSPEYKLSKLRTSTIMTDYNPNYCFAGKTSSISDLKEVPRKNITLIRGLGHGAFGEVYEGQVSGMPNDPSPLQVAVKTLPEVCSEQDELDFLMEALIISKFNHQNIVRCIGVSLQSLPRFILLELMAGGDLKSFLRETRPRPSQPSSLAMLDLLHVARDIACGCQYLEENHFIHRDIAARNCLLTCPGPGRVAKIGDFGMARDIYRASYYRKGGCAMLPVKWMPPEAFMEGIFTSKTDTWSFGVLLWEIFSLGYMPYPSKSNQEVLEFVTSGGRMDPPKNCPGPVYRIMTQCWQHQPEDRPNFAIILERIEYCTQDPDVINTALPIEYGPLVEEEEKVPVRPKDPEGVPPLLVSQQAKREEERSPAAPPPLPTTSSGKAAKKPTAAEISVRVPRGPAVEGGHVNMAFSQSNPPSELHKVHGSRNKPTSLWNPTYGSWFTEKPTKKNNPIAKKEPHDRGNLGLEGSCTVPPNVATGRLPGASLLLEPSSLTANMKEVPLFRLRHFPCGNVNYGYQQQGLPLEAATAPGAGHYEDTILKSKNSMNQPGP
Chain of Platelet-derived growth factor receptor alpha (Homo sapiens) (P16234 whole entry): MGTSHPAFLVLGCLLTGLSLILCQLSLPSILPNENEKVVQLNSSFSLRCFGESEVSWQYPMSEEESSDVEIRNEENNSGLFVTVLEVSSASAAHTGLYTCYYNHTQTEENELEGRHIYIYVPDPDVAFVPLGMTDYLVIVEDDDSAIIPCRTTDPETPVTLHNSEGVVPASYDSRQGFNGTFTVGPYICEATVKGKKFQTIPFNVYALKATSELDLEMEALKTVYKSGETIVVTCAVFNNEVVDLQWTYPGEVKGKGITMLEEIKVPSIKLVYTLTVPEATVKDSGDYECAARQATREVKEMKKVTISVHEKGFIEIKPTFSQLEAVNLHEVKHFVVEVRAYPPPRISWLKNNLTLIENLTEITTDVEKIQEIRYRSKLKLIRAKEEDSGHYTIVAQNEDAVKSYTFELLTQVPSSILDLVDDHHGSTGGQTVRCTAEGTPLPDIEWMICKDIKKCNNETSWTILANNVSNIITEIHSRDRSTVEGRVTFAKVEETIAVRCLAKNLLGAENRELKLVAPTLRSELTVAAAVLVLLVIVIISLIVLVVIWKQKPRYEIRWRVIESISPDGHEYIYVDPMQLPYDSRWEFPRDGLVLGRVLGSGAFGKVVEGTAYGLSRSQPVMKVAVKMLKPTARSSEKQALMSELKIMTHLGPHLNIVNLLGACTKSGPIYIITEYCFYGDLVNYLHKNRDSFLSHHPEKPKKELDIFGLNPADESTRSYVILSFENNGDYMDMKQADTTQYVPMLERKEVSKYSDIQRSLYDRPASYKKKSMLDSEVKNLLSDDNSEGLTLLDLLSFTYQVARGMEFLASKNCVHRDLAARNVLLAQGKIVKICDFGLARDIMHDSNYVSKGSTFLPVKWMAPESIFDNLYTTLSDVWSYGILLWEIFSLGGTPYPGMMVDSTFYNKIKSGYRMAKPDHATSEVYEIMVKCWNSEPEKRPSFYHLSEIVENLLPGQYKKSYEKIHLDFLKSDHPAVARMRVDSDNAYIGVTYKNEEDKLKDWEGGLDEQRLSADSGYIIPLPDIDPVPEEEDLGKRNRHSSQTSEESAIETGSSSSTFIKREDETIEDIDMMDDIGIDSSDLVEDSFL

In the case of `CO[C@@H]1[C@H](N(C)C(=O)c2ccccc2)C[C@H]2O[C@]1(C)n1c3ccccc3c3c4c(c5c6ccccc6n2c5c31)C(=O)NC4`, the residual activity in test [1] stood at 33%; in [2], 128%; in [3], 102%; in test [4] it was 10%; in [5], 6%; in test [6] it was 1%. For the same compound, the residual activity was 4% in test [7]; 7% in test [8]; 7% in test [9]; 96% in [10]; 54% in test [11]; 32% in test [12]. The residual activity in test [13] turned out to be 46%; in [14] it was 25%; in test [15], 2%; in test [16], 1%; in test [17] it was 10%; in [18], 22%. Moreover, the residual activity in test [19] was 14%.
Consider `COc1cc2ncnc(Nc3ccc(O)c(Br)c3)c2cc1OC`, for which the residual activity came out at 3% in test [1]; 111% in [2]; 85% in test [3]; 82% in [4]; 37% in test [5]; 93% in test [6]. Further, the residual activity is 52% in [7]; 78% in [8]; 36% in test [9]; 77% in test [10]; 103% in test [11]; 78% in test [12]. Moreover, the residual activity is 105% in test [13]; 83% in test [14]; 97% in [15]; 76% in test [16]; 88% in test [20]; 90% in [17]. Also, the values for the residual activity in test [18] and in test [19] were 101% and 80%, respectively.
Regarding `Oc1ccc(-c2nc(-c3ccc(F)cc3)c(-c3ccncc3)[nH]2)cc1`, the residual activity in test [1] was found to be 82%; in [2], 57%; in test [3] it was 8%; in test [4], 102%; in [5], 86%; in [6], 109%. Further, the residual activity in test [7] was 86%; in test [8], 122%; in test [9], 93%; in test [10] it was 92%; in test [11], 117%; in [12] it was 105%. Also, the residual activity in [13] was 111%; in test [14], 97%; in test [15], 108%; in [16] it was 94%; in test [18], 107%; in test [19], 77%.
For `COc1ccc(OC)c2c(=S)c3ccccc3[nH]c12`, the residual activity came out at 76% in test [1]; 90% in test [2]; 117% in test [3]; 90% in test [4]; 81% in test [5]; 87% in test [7]. Also, the residual activity in [8] worked out at 103%; in [9], 84%; in test [10], 96%; in [11] it was 109%; in test [12] it was 108%; in [13], 99%. The residual activity in test [14] amounted to 102%; in test [15], 96%; in test [16], 96%; in test [20], 87%; in [17], 94%; in test [18], 89%. Further, in test [19], the residual activity was 84%.
Consider `Cc1nc2cc3nc(-c4cccs4)cnc3cc2n1C`, for which the residual activity came out at 112% in [1]; 123% in test [2]; 88% in [3]; 116% in test [4]; 83% in [5]; 118% in [6]. Besides, the residual activity in test [7] was 85%; in test [8], 116%; in [9], 78%; in test [10] it was 109%; in test [11], 78%; in test [12] it was 15%. Besides, the residual activity in [13] stood at 97%; in test [14], 46%; in [15] it was 109%; in test [16] it was 109%; in test [20], 104%; in test [17] it was 106%. Besides, the residual activity in [18] turned out to be 112%; in [19], 102%.
